These results are taken from ChEMBL document CHEMBL3433997, “St. Jude Leishmania screening dataset” (2016).

Usually inhibition stands for the relative decrease from the control value, in per cent.

The target of one assay is Solute carrier family 2, facilitated glucose transporter member 1 (Homo sapiens) (UniProt P11166). Put plainly: ST_JUDE_LEISH: Cytotoxicity at 2uM final concentration against transgenic Leishmania Mexicana promastigotes LmGLUT1 that are glucose transport deficient and complemented with the human glucose transporter GLUT1. Activity is measured by DNA content using SYBR green in vitro. In kind it is functional.
Chain of Solute carrier family 2, facilitated glucose transporter member 1 (Homo sapiens) (P11166 whole entry): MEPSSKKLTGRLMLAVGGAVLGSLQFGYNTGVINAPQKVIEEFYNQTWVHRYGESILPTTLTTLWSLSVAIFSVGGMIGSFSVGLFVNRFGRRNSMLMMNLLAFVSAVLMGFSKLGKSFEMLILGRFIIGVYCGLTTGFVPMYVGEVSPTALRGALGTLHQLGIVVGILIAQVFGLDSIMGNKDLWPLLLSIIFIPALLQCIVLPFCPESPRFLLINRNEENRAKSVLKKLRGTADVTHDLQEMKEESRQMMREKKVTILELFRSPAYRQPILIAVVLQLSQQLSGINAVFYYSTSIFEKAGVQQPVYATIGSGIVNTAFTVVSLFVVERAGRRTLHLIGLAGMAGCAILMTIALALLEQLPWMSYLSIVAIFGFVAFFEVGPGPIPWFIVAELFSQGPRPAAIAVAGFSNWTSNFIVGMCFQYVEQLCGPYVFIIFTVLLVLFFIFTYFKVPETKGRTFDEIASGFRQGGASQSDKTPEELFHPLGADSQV
In the case of `COc1ccccc1C1CCN(CCN2CCC(NC(=O)c3ccc(-c4ccc(C#N)cc4)cc3)CC2)CC1`, the inhibition was -0.2%.

As for `O=C(c1ccco1)N1CCN(c2ccc([N+](=O)[O-])c(NC3CC3)c2)CC1`, the inhibition stood at 0.6%.

As for `CCOc1ccc(Cc2c(C)nc3nc(N)nc(N)c3c2C)cc1`, the inhibition was 29.1%.

With `CC(c1cccc(S(=O)(=O)NCc2cccc(C(F)(F)F)c2)c1)N1CCC(N2CCCCC2)CC1` (centres undefined), the inhibition was 6.15%.

Regarding `CC(Oc1c(C2CCN(CCCCNC(=O)c3ccc(-c4ccc(C#N)cc4)cc3)CC2)ccc2c1CCCC2)C(N)=O` (centres undefined), the inhibition was -0.84%.

In the case of `NC1CCN(Cc2cccc(-c3cccc(-c4nc5ccccc5[nH]4)c3)c2)C1` (centres undefined), the inhibition worked out at 2.17%.

As for `O=C(Cn1c(SCc2cccc(F)c2F)cc(=O)c2ccccc21)N(CCN1CCCCC1)Cc1ccc(-c2ccc(C(F)(F)F)cc2)cc1`, the inhibition is -1.53%.

In the case of `COc1ccc(Cl)cc1N1CCN(CCCNC(=O)c2ccc(-c3nc4cnccc4[nH]3)c(Br)c2)CC1`, the inhibition amounted to 0.19%.

With `CN1CCN(CC(O)CNC(=O)Nc2ccc(Cl)cc2)CC1` (centres undefined), the inhibition amounted to 5.3%.

As for `COc1ccc2c(NN=Cc3ccccn3)ccnc2c1`, the inhibition amounted to 13.7%.

For another assay, the target named is Hexose transporter 1 (Plasmodium falciparum) (UniProt O97467). Put plainly: ST_JUDE_LEISH: Cytotoxicity at 2uM final concentration against transgenic Leishmania Mexicana promastigotes LmPfHT that are glucose transport deficient and complemented with the Plasmodium falciparum hexose transporter. Activity is measured by DNA content using SYBR green in vitro. It counts as functional.
Regarding `O=C(c1cc(-c2ccccc2)n[nH]1)N1CCN(S(=O)(=O)c2ccc(Cl)s2)CC1`, the inhibition was 1.3%.

Regarding `Nc1ncc(-c2ccc3nccc(-c4ccncc4)c3c2)cc1S(=O)(=O)N1CCCCC1`, the inhibition amounted to 11.3%.

Regarding `Cc1cc(F)ccc1Nc1nc(N(C)c2ccccc2)c2cccc(O)c2n1`, the inhibition turned out to be 9.06%.

Turning to `Cc1[nH]c(C)c(-c2ccc(OCc3cccc(C(F)(F)F)c3)nc2)c(=O)c1Br`, the inhibition amounted to 64.4%.

With `CC(C)Nc1nc(NCCc2c[nH]cn2)nc(NCc2cccc3ccccc23)n1`, the inhibition was -0.07%.

`COc1cc2nc(NCC3CCN(C(=O)c4ccc(-c5ccc(C(=O)N(C)C)cc5C)cc4)CC3)nc(N)c2cc1OC`: the inhibition turned out to be 9.71%.

With `CC(=O)N(C)C1CCN(Cc2ccc(-c3ccc(-c4nc5cc(F)ccc5[nH]4)s3)cc2)C1` (centres undefined), the inhibition worked out at 5.96%.

As for `O=C(Nc1ccc(N2CCNCC2)cc1)c1ccn2ncc(-c3cccc(Cl)c3)c2n1`, the inhibition turned out to be 83.9%.

In the case of `CN(C)CCCn1cncc1-c1ccc2ncnc(Nc3ccc4c(cnn4Cc4ccccc4)c3)c2c1`, the inhibition worked out at 1.38%.

In the case of `O=C1COC2(CN1C1CCN(Cc3ccc(O)c(Cl)c3)C1)c1ccccc1-c1ccccc12` (centres undefined), the inhibition is 7.57%.

Consider `COC(=O)c1ccc(CC(C)NCC(O)c2ccc(C(O)CNC(C)Cc3ccc(C(=O)OC)cc3)cc2)cc1` (centres undefined), for which the inhibition stood at 1.69%.

As for `N=C(NC1CC1)c1ccc2[nH]c(CCCCCc3nc4cc(C(=N)NC5CC5)ccc4[nH]3)nc2c1`, the inhibition is -0.68%.

Regarding `COc1ccc(CNC(=O)c2cnc3c(O)cccc3c2Nc2cccc(NC(=O)c3ccc(Cl)c([N+](=O)[O-])c3)c2)cc1`, the inhibition was found to be 6.77%.

Turning to `O=C(NCc1ccccn1)C(c1cc2ccccc2o1)N1CCN(C(c2ccccc2)c2ccccc2)CC1` (centres undefined), the inhibition came out at 2.14%.

Consider `COc1ccc2nccc([C@@H](O)CN3CCC(NCc4cc5cccc(OCc6ccccc6)c5[nH]4)CC3)c2c1`, for which the inhibition amounted to 0.05%.

Take `CN(CCN)Cc1cccc(-c2cccc(-c3nc4cc(F)ccc4[nH]3)c2)c1`: the inhibition stood at 1.79%.

As for `CN(C)C(CNC(=O)c1cc(-c2ccncc2)c(-c2ccc(NC(=O)Nc3ccccc3)cc2)o1)c1ccccc1` (centres undefined), the inhibition was -0.15%.

As to `COc1cccc(-c2ccc(C(=O)NCC3CCCN(Cc4cccc(C(F)(F)F)c4)C3)s2)c1` (centres undefined), the inhibition was -4.36%.

`C(=C(c1cccs1)c1cccs1)c1ccc(CNC2CCN(Cc3ccccc3)CC2)cc1`: the inhibition is 6.16%.

Consider `CCCCCCn1c(Sc2ccc(C#N)c([N+](=O)[O-])c2)nnc1-c1ccccc1`, for which the inhibition is 11.1%.

Take `CN(C)c1ccc2c(c1)Sc1cc(N(C)C)ccc1N2C(=O)CCCC(=O)O`: the inhibition stood at 1.94%.

Turning to `CC(C)(C)c1ccc(OCCCON2C(=N)N=C(N)NC2(C)C)c(C(C)(C)C)c1`, the inhibition was 0.14%.

Consider `Cc1cccc(CNc2nccc3[nH]c4ccccc4c23)c1`, for which the inhibition came to 4.77%.

Take `c1cc(CN2CCN(CCN3CCOCC3)CC2)cc(-c2csc(-c3nc4ccccc4[nH]3)c2)c1`: the inhibition came out at 5.16%.

With `O=C(NCCCCN1CCC(c2ccc3c(c2OCCOCCO)CCCC3)CC1)c1ccc(-c2ccc(C(F)(F)F)cc2)cc1`, the inhibition was determined as 2.47%.

Regarding `COc1ccc(C=NNc2cc(C)nc3ccc(OC)cc23)c(OC)c1`, the inhibition was 7.55%.

Turning to `CC12CC3CC(C)(C1)CC(Nc1nc(N4CCOCC4)nc4ccccc14)(C3)C2`, the inhibition worked out at 2.82%.

Turning to `C=CC[C@H](NC(=O)c1ccc(NS(=O)(=O)c2ccc3nc(N)[nH]c(=O)c3c2)cc1)C(=O)OCCCC`, the inhibition is 0.62%.

`N#Cc1cccc(C(=O)Nc2cccc(-c3ccc(CN4CCC(O)CC4)cc3)c2)c1`: the inhibition is -0.89%.
